Source: PubChem BioAssay AID651664 (NMMLSC, 2012)
The campaign covered roughly 1,800 compounds. Fewer than 10 were called active. The list is a sample of the results. Values without a mark were called inactive.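 How the source made its calls: active means inhibition of granule release above a set limit; inactive means the rest.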

Experiment: inhibitors of lytic granule exocytosis, flow cytometry, TALL-104 cells, validation set (AID 651664)
Settings: TALL-104 LAMP-1 externalization, at 15.2 µM, hits give high values, stimulated with thapsigargin and PMA

| SMILES | inhibition |
| --- | --- |
| Cc1snc(S(=O)(=O)/C(C#N)=N/Nc2cccc(C(F)(F)F)c2)c1C#N | 5.6% |
| CCS(=O)(=O)N1CCCC(C(=O)NC2CCCCC2C)C1 (configuration not stated) | 0.3% |
| CCOC(=O)c1[nH]c(C)c(/C(O)=C2\C(=O)C(=O)N(CCN(C)C)C2c2ccncc2)c1C (configuration not stated) | 4% |
| C/C(=N/OC(=O)c1ccc(F)cc1)c1ccc(C)cc1 | 0.7% |
| COC(=O)CN1C(=O)CSc2ncccc21 | 0.6% |
| O=C(CSc1nnc(CNc2ccc(F)cc2)n1-c1ccccc1)N1CCOCC1 | -4.6% |
| Cc1cccc(/C(N)=N/OC(=O)CCCN2C(=O)c3ccccc3C2=O)c1 | 1.9% |
| CCOc1ccccc1NC(=O)c1ccc(S(=O)(=O)N2CCOCC2)cc1 | -1.3% |
| COC(=O)C1CCN(c2cc(=O)n(C3CCCCC3)c(=O)[nH]2)CC1 | 5.6% |
| CCOc1c(Cl)cc(C(=O)Nc2ccccc2-c2ccccc2)cc1Cl | -0.6% |
| Cc1ccccc1OCC(=O)Nc1cccc(NC(=O)c2ccco2)c1 | 1.8% |
| COc1ccc(NC(=O)CSc2c(C)nn(-c3nnc(C)c(=O)[nH]3)c2C)cc1 | 0.5% |
| Cc1ccc(C(=O)C2(C)C3c4cc(Br)ccc4OC(=O)C32C(=O)c2ccco2)cc1 (configuration not stated) | 93.2% (active) |
| CN1CCN(c2nc(-c3ccccc3)nc3c2oc2ccccc23)CC1 | 1.5% |
| CCC(C#CCN1CCCCC1)(CC)OCCC#N | 25.8% |
| CCCc1nc2ccccc2c(=O)n1/N=C/c1ccccc1O | -1.9% |
| CSc1nc(-c2ccc(Cl)cc2)nn1C(=O)c1ccco1 | 7% |
| Cc1noc(NS(=O)(=O)c2ccc(NC(=O)Nc3ccc(Cl)c(Cl)c3)cc2)c1C | 0% |
| CCc1ccc(Nc2ncccc2C#N)cc1 | 1.1% |
| COC(=O)c1cc(NC(=O)CN(c2ccc3c(c2)OCO3)S(C)(=O)=O)ccc1Cl | 1.7% |
| Cc1ccc(S(=O)(=O)N2CCN(C(=O)c3cc4c(C)nn(-c5ccccc5C)c4s3)CC2)cc1 | -1.8% |
| Fc1ccc(C2=Nn3c(Cc4ccccc4F)nnc3SC2)cc1 | 1.3% |
| O=C(CSc1nnc(-c2cccs2)n1-c1ccccc1)Nc1ccccc1 | 22.8% |
| N/C(=N\OC(=O)c1cccc(Br)c1)c1ccc(Br)cc1 | 57.6% (active) |
| NC(=S)N/N=C/c1ccc(-c2cccc([N+](=O)[O-])c2)o1 | 1.9% |

| SMILES | inhibition |
| --- | --- |
| O=C(CSc1ncnc2c1cnn2Cc1ccccc1)Nc1ccc2c(c1)OCCO2 | 0.3% |
| COc1ccc(CN2CCOCC2)cc1 | 1.5% |
| N#Cc1ccc(C(=O)Nc2ccc(S(=O)(=O)NC3=NCCCCC3)cc2)cc1 | 4.4% |
| CSCC[C@H](NC(=O)NCCC1=CCCCC1)C(=O)O | 1.1% |
| O=c1[nH]n(-c2ncnc3c2cnn3-c2ccccc2)c(=O)c2ccccc12 | -0.6% |
| O=C(O)c1c[nH]c(=S)n1-c1ccc(F)cc1 | 1.2% |
| COc1ccc(-c2sc(NC(=O)c3ccc(C)cc3)nc2-c2ccc([N+](=O)[O-])cc2)cc1 | 0.2% |
| CCOc1cc(/C=N/n2cnnc2)cc(Br)c1O | -0.7% |
| O=S(=O)(CCc1nc2ccccc2o1)c1ccc(Cl)c(Cl)c1 | -2.2% |
| Nc1nc(CSc2nc3ccccc3s2)nc(N2CCCCC2)n1 | 3.2% |
| CCOC(=O)c1c(C(C)(C)C)oc2ccc(O)cc12 | 1.3% |
| COc1ccc(C)cc1-n1nnnc1SCc1cn2ccsc2n1 | -3.3% |
| Nc1ncnc2nc(SCc3ccc(Cl)cc3Cl)[nH]c12 | 6.3% |
| Cn1c(CN2CCCC2)nc2cc(NS(=O)(=O)c3ccc(Cl)cc3)ccc21 | -3.8% |
| CN1CC(=O)NC1=NC(=O)c1ccc(Cl)c(S(=O)(=O)N2CCCCCC2)c1 | -1.1% |
| Cc1ccc(Cl)cc1NC(=O)CSC(N)=O | -3% |
| O=C(c1ccc(S(=O)(=O)N2CCCCCC2)cc1)N1CCC(CN2C(=O)c3cccc4cccc(c34)C2=O)CC1 | 0.6% |
| CCC(C)(C)NC(=O)C(c1ccco1)N(C(=O)Cn1nnc2ccccc21)c1ccc2c(c1)OCO2 (configuration not stated) | -0.1% |
| Cc1cnc(NC(=O)c2ccc3c(c2)C(=O)N(Cc2ccco2)C3=O)s1 | -1.3% |
| O=C(/C=C/Nc1cccc(C(F)(F)F)c1)c1ccc(Oc2ncccn2)cc1 | -1% |
| CC1(C)Cc2c(sc3ncn4nc(-c5ccco5)nc4c23)CO1 | -1.3% |
| O=C(O)CCCCCNC(=O)Nc1ccc2c(c1)OCCO2 | -3.4% |
| CC(C)(C)NC(=O)C(=O)N/N=C/c1ccc(Br)cc1 | -2.4% |
| CC1=CC=CN2CC(O)CN=C12 (configuration not stated) | 1% |
| CN1CCN(C(=O)c2ccc3c(c2)NC(=O)C(N2CCOCC2)S3)CC1 (configuration not stated) | 3.1% |

| SMILES | inhibition |
| --- | --- |
| O=C(Cn1cnc2ccccc2c1=O)c1ccc2ccccc2c1 | 0% |
| COc1cccc(OC)c1C(=O)Nc1cc(C)on1 | -2.4% |
| Cc1ccc(C(=O)NC(=S)Nc2ccc(-c3cc4ccccc4oc3=O)cc2)c(C)c1 | -0.7% |
| COc1cc(N)cc(NC(=O)c2ccncc2)c1 | -0.4% |
| O=C1c2ccccc2C(=O)N1SC1CCCCC1 | -1.8% |
| O=C(COC(=O)c1ccccc1)NCc1ccco1 | -0.5% |
| COc1ccc(S(=O)(=O)N(C)CC(=O)Nc2ccccc2C(F)(F)F)cc1OC | -1.6% |
| CCOC(=O)c1ccc(N2C(=O)CC(Sc3nnc(C)s3)C2=O)cc1 (configuration not stated) | -0.5% |
| CC(=O)c1ccc(N2CCN(CCC#N)CC2)c(F)c1 | 8.2% |
| CCC(C)NC(=O)CSc1nnc(-c2cc(-c3cccs3)nc3ccccc23)o1 (configuration not stated) | -1.3% |
| CN=C(NC)SC1CC(=O)N(c2ccccc2)C1=O (configuration not stated) | 3.9% |
| CCOC(=O)c1c(NC(=O)Cc2cccs2)sc(C(=O)N2CCCCC2)c1C | -4.7% |
| O=c1cc(N2CCc3ccccc3C2)[nH]c(=O)n1C1CCCCC1 | 8.4% |
| O=C(Oc1ccccc1)N1CCN(c2ccc(F)cc2)CC1 | 6.6% |
| O=C(CN1CCN(c2cccc(C(F)(F)F)c2)CC1)Nc1cccc(C(F)(F)F)c1 | -3.2% |
| COc1ccccc1NC(=O)CC1COc2ccccc2O1 (configuration not stated) | -0.3% |
| CCCCN(CCCC)CP(=O)(c1ccccc1)c1ccccc1 | 0% |
| C=CCn1c(-c2ccco2)n[nH]c1=S | -0.5% |
| O=C1CCC(=O)N1c1nc2nc(-c3ccccc3)cc(=O)n2[nH]1 | -1.6% |
| COc1ccccc1N(C(=O)c1ccco1)C(C(=O)NC1CCCC1)c1cccnc1 (configuration not stated) | -0.8% |
| COc1ccc(CCNC(=O)c2ccccc2NC(=O)c2ccco2)cc1OC | -1.7% |
| CCn1c(-c2ccccc2)c[nH]c1=S | -1.3% |
| COC(=O)c1ccc(N2C(=O)CC(N(C)CCc3ccc(OC)c(OC)c3)C2=O)cc1 (configuration not stated) | 66% (active) |
| CCC(C)NC(=O)Cn1cccc1C(=O)c1ccccc1 (configuration not stated) | -0.2% |
| CCOC(=O)C(C)On1c(-c2ccccc2)nc2ccc([N+](=O)[O-])cc21 (configuration not stated) | 4.1% |

| SMILES | inhibition |
| --- | --- |
| O=c1[nH]c2c(s1)C(c1ccccc1)C1C3CCC(C3)C1S2 (configuration not stated) | 0.8% |
| C=C(C)CN1C(=O)C(O)(CC(=O)c2ccc3c(c2)OCCO3)c2ccccc21 (configuration not stated) | 1.5% |
| CC(NC(=O)NCCCC(=O)O)(C(F)(F)F)C(F)(F)F | 2% |
| Cc1cccc(CC(Cc2nc3ccccc3[nH]2)c2nc3ccccc3[nH]2)c1 (configuration not stated) | 94.4% (active) |
| COc1cccc(C(C(=O)NCc2ccco2)N(Cc2ccco2)C(=O)Cn2nnc3ccccc32)c1 (configuration not stated) | -3.7% |
| Clc1ccccc1C1SCC2Nc3ccccc3CN21 (configuration not stated) | 0.1% |
| Nc1c(C(=O)NCC2CCCO2)sc(=S)n1-c1ccccc1 (configuration not stated) | 0.7% |
| COc1cccc2cc(C(=O)Nc3cccc(C)n3)c(=O)oc12 | 4.9% |
| COc1ccc(C(C)=O)cc1CN1C(=O)NC2(CCCCC2)C1=O | -0.4% |
| CC(C)(C)NC(=O)Cc1ccc(S(=O)(=O)N2CCCC2)s1 | -1.8% |
| COc1cc(OC)cc(C(=O)Nc2nc3ccccc3[nH]2)c1 | -1% |
| Clc1ccc(/C=N/NC(=Nc2ccccc2)c2ccccn2)c(Cl)c1 | 1.5% |
| Cn1c(Cl)c(C(=O)Nc2ccccc2)c2ccccc21 | -1.3% |
| CC1CCN(S(=O)(=O)c2ccc(F)c(C(=O)O)c2)CC1 | 3.9% |
| COC(=O)c1ccc(CN2CCN(Cc3ccc(C(=O)OC)o3)CC2)o1 | 2.2% |
| Cc1ccc(-c2nc(N)c3c(-c4ccc(C)cc4)nn(C(C)(C)C)c3n2)cc1 | 0% |
| CCOC(=O)C1CCN(C(=O)CN(c2cc(OC)ccc2OC)S(=O)(=O)c2ccccc2)CC1 | -2.6% |
| N#Cc1c(-c2ccccc2)nc(-c2ccccc2)nc1N1CCOCC1 | -0.6% |
| Fc1cc2nc(-c3ccncc3)[nH]c2cc1F | -0.1% |
| C1=C(c2ccccc2)Nc2nnnn2C1c1cccs1 (configuration not stated) | 0.7% |
| Clc1ccc(CON/C=N/c2ncnc3sccc23)cc1 | -1.5% |
| COC(=O)c1ccc(CSc2nc3ccccc3c(=O)n2-c2ccccc2)o1 | -0.9% |
